Screening data as filed in PubChem BioAssay.
Tg IFNy HTS = T. gondii growth inhibition with IFN-gamma, primary screen, cell-based; Toxoplasma gondii growth in IFN-gamma-treated host cells; hits give low values; activity change, negative = inhibition, % (no concentration beside the values); 3.8% of 69,000 active; AID 1259416, 2018; in the data active means activity change below about -70%, passing the limit was not always enough;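 further: host cells are HeLa cells infected with Toxoplasma gondii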
Large screens that a line does not name were inactive; ! = not confirmed by another sample. This is one part of a sample in which hits are shown more often than they occur.

CN(C)c1ncc2c(n1)C1(CCN(c3ncc(F)cn3)C1)COC2 (centres undefined)	none
CCC(=O)NCc1cccc(-c2ccc(OC)cc2OC)c1	none
OC1(c2cccc(C(F)(F)F)c2)CCN(Cc2ccncc2)CC1	none
CC(C)c1cc(C2CCN(C(=O)c3ccc4cccnc4n3)CC2)[nH]n1	none
Cc1ccc(C2c3[nH]c4ccccc4c3CCN2C(=O)c2cc3ccccc3[nH]2)cc1 (centres undefined)	Tg IFNy HTS -78.7
CC(=O)Nc1ccc(NC(=O)CN2C(=O)CCc3cc(S(=O)(=O)N4CCCCC4C)ccc32)cc1 (centres undefined)	none
CCCCC(=O)Nc1cc2nc(CCCC)n(Cc3ccccc3Cl)c2nc1C	none
CC(=O)c1ccc2c(c1)N(CCCN(C)C)c1ccccc1S2	none
Cc1cccc(-c2nc(Cn3c(=O)c4c(C)cc(C)nc4n(Cc4ccco4)c3=O)c(C)o2)c1	none
COCCN1C(=O)CCC12CCC(NC(=O)c1ccncc1F)CC2 (centres undefined)	none
Cc1oc(C2CCN(C(=O)Cc3ccccc3Cl)CC2)nc1C(=O)N1CCOCC1	none
COc1ccc(C(C)(C)C)cc1CN1CCC(O)(Cn2ccnc2C)CC1	none
Cc1ccc(NC(=O)CN2C(=O)CCc3cc(S(=O)(=O)N4CCC(C)CC4)ccc32)cc1C	Tg IFNy HTS -99.2
CC(C)c1nn(C)c2c1C(c1nc(-c3ccc(Cl)cc3)no1)CC(=O)N2 (centres undefined)	Tg IFNy HTS -85.2
O=c1oc2ccccc2n1C1CCCN(CC2=Cc3ccccc3OC2)C1 (centres undefined)	none
O=C(c1ccc[nH]1)N1Cc2nccn2CC(CN2CCCC2)C1 (centres undefined)	none
COc1ccc(-n2c(=O)c(C(=O)Nc3ccc(OC)c(F)c3)c(O)c3cccnc32)cc1	none
C#C[C@]1(OC(C)=O)CCC2C3CCC4=CC(=O)CC[C@@H]4C3CC[C@@]21C (some centres undefined)	Tg IFNy HTS -82.5!
COc1cc2sc(NC(=O)Cc3c(C)noc3C)nc2cc1Cl	Tg IFNy HTS -79
Cc1ccc(C(=O)Nc2ccc(-n3nc(C(F)(F)F)cc3-c3cccs3)cc2)cc1	none
COc1nc(-c2ccccc2)c2cc([N+](=O)[O-])ccc2n1	none
CC(C)Cn1c(CN(C)Cc2ncc[nH]2)nc2ccccc21	Tg IFNy HTS -84
NC(=O)C1(N2CCCCC2)CCN(Cc2cc3n(n2)CCCNC3)CC1	none
CC(C)C(=O)N1CCC(c2nc(-c3ccncc3)ncc2S(C)(=O)=O)CC1	none
O=c1[nH]nc(C2CCN(C/C=C/c3ccco3)CC2)n1Cc1ccccc1	none
COc1ccc(-c2cc(-c3ccccc3)c3cc(Cl)ccc3n2)cc1	none
C[C@]12CC[C@@H]3c4ccc(O)cc4C[C@@H](CCCCCCCCCS(=O)CCCC(F)(F)C(F)(F)F)[C@H]3[C@@H]1CC[C@@H]2O (some centres undefined)	Tg IFNy HTS -78.3
Cn1ccnc1CN1CCC2(CC1)CN(C(=O)c1cccnc1)CCO2	none
O=C(Cn1c(=O)cc(C(=O)N2CCCCC2)c2ccccc21)NC1CCCCC1	none
CCc1ccc(NC(=O)NCC(c2cccnc2)c2cn(C)c3ccccc23)cc1 (centres undefined)	none
COc1cc(CNc2ccc3[nH]c(=O)[nH]c3c2)ccc1OCc1ccccc1	none
O=C(C1CC1)N1CCc2cc(-c3csc(C4CC4)n3)ccc21	Tg IFNy HTS -112
Cc1cc2cc(NC(=O)c3nc4ccccc4n(C)c3=O)cc(Cl)c2o1	none
COc1ncc(C(=O)Nc2ccc(N3CCCC3)c(F)c2)cn1	none
CCOC(=O)c1cc(C2CC2)nc2c1c(=O)n(Cc1nc(-c3cc(C)ccc3C)oc1C)c(=O)n2C	none
c1ccc(CNc2nc(N3CCOCC3)nc(N3CCOCC3)n2)cc1	Tg IFNy HTS -83
CC1c2snnc2-c2cc(Cl)ccc2S1(=O)=O (centres undefined)	Tg IFNy HTS -102.5
Cc1cc(NC(=O)c2cccc3ccccc23)cc(C)c1OCC(=O)N1CCOCC1	none
Cc1cccnc1N1CCN(C(=O)c2cn(CC3CCCNC3)nn2)CC1 (centres undefined)	none
O=S(=O)(NCCSc1ccc(Cl)cc1)c1cccs1	none
CCCc1c(C(=O)Nc2ccc3ccccc3n2)cnn1-c1ccccc1	none
Cc1cccc(NC(=O)C(CC(C)C)NS(=O)(=O)c2ccc3[nH]c(=O)ccc3c2)c1C (centres undefined)	none
COC(=O)c1ccccc1NS(=O)(=O)c1cc2c3c(c1)CCN3C(=O)CC2	none
CCOc1ccc(-c2cc3c(=O)n(Cc4nc(-c5ccc(OC)cc5)oc4C)ccn3n2)cc1	none
Cc1[nH]c2ccccc2c1C(=O)CSc1nc2ccccc2o1	none
O=c1oc2ccccc2cc1-c1csc(-c2ccccc2Cl)n1	none
COCC(=O)N1CCCC2(CCN(c3cnccn3)CC2)C1	none
CN1CCN(c2cc(C(=O)Nc3ccc(OCc4ccccc4F)cc3)ccn2)CC1	Tg IFNy HTS -76
Cc1ccc2nc(-c3cccc(NC(=O)CN(C)Cc4ccccn4)c3)[nH]c2c1	none
Fc1ccc(C(CCCN2CCN3CCCCC3C2)c2ccc(F)cc2)cc1 (centres undefined)	none
C[C@H]1CCCCO[C@@H](CN(C)Cc2ccncc2)[C@@H](C)CN([C@@H](C)CO)C(=O)c2cc(NS(=O)(=O)c3ccc(Cl)cc3)ccc2O1	none
CC(c1ccncn1)N(C)C(=O)c1ccc(NC(=O)C2CCC2)cc1 (centres undefined)	none
Cc1ccc2c(c1)c1ncn(Cc3nc(C(C)C)no3)c(=O)c1n2CC(=O)N1CCCC1	none
Cc1nc(-c2cccc(F)c2)sc1CCNC(=O)c1ccc(Br)o1	none
CCOc1ccc(C(=O)N2CCC(C(=O)NCCc3csc(C)n3)CC2)cc1	none
Cc1ccc(C(=O)N2CCN(c3nc(C)nc4sc5c(c34)CCCC5)CC2)cc1	Tg IFNy HTS -96
Cc1oc(C2CCN(C(=O)Nc3cccc(F)c3C)CC2)nc1C(=O)N1CCCC1	Tg IFNy HTS -81
COc1ccccc1OCC(=O)n1nc(N)c2c(C(F)(F)F)cc(C)nc21	none
CCC(=O)NCc1ccccc1-c1ccc2c(c1)OCCO2	none
Cc1nc2sc(C(=O)O)c(C)c2c(=O)[nH]1	none
Cc1cc(C)c(S(=O)(=O)NCCc2csc(-c3ccc(Cl)cc3)n2)cc1C	none
CNC(=O)c1cc(=O)n(CC(=O)Nc2ccc(Br)cc2F)c2ccccc12	none
O=C(c1cccc(F)c1)N1CCc2c([nH]c3ccccc23)C1c1ccccc1 (centres undefined)	none
COc1cc(O)c(C(=O)c2ccccc2)cc1O	none
CC(C)(C)c1ccc(-c2noc(CCOc3ccc(F)cc3)n2)cc1	none
CC1Cc2ccccc2N1C(=O)c1cc2cccnc2n(Cc2ccccc2F)c1=O (centres undefined)	none
OC(COCc1ccccc1)CN1CCNCC1 (centres undefined)	none
O=C(CN1C(=O)CCc2cc(S(=O)(=O)N3CCCC3)ccc21)Nc1cccc(Cl)c1	Tg IFNy HTS -103
Cc1[nH][nH]c(=O)c1CC(=O)N1CCCC2(CCNC2)C1 (centres undefined)	none
CCCCC(=O)Nc1ccnn1CC1=CCCN(C)C1	none
Cc1ncc2c(c1CNC(=O)/C=C/c1ccccc1)CCN(C(=O)c1ccc(N3CCCC3=O)cc1)C2	none
O=C(CCCc1ccccc1)N1CCCC1c1cccc(Cc2ccccc2)n1 (centres undefined)	none
COCCN1C(=O)[C@]2(CC[C@@H]3CN(C(=O)NC4CCCC4)C[C@H]32)N=C1C	none
COC(=O)c1ccc(NC(=O)CSc2nnc3c(n2)[nH]c2ccc(F)cc23)cc1	Tg IFNy HTS -70.4
Cc1ccc(S(=O)(=O)NCc2cc(=O)[nH]c(-c3ccccn3)n2)cc1C	none
Cc1ccc(S(=O)(=O)Nc2ccc3c(c2)C(=O)N([C@H](C)CO)C[C@H](C)[C@H](CN(C)S(=O)(=O)c2cccs2)OCCCC[C@@H](C)O3)cc1	none
Cc1noc(C)c1NC(=O)Nc1ccc2c(c1)C(=O)N([C@H](C)CO)C[C@H](C)[C@H](CN(C)S(=O)(=O)c1cccs1)OCCCC[C@@H](C)O2	none
COCC(=O)N1CCN(Cc2csc(C)n2)c2ncccc2C1	none
